Experimental data from PubChem BioAssay.
The source made the active and inactive calls. Unless noted, how the calls were made is not given here.

What was measured:
[1] = compounds binding Alexa647 anti-His antibody – biochemical, small-molecule microarray, 635 nm fluorescence, artefact control for SMM control protein annotation, primary screen (AID 1128); settings: higher = more signal;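 further: score merges feature fluorescence with signal-to-noise for each printed compound spot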
[2] = test system: Human papillomavirus type 1a E7 protein (residues 1-88); experiment: HPV1a E7 small-molecule binders, primary screen, biochemical, small-molecule microarray, residues 1-88, 635 nm (AID 1129); settings: small-molecule microarray binding, fluorescence 635 nm; higher = more signal
[3] = target: Focal adhesion kinase 1 (Homo sapiens) (UniProt Q05397); experiment: PTK2 protein binding on printed compound slides – biochemical, small-molecule microarray, 635/667 nm fluorescence, BSA, DTT, primary screen (AID 1130); settings: 635 nm fluorescence, higher = more signal;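 further: composite of spot emission at 667 nm and signal to noise over triplicate slides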
[4] = test system: Fibrinogen (Alexa647-labelled); experiment: Alexa647-fibrinogen binding to printed small molecules – biochemical, small-molecule microarray, 635/667 nm fluorescence, artefact control for SMM control-protein annotation, profiling panel (AID 1131); settings: fibrinogen-A647 binding fluorescence, higher = more signal;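 further: z-score merges 667 nm fluorescence with per-spot signal-to-noise over triplicate slides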
[5] = target: Follistatin (Homo sapiens) (UniProt P19883); experiment: FST protein binding to printed compounds – biochemical, small-molecule microarray, 635/667 nm fluorescence, primary screen (AID 1132); settings: 635 nm fluorescence, higher = more signal
[6] = target: Fibroblast growth factor 2 (Homo sapiens) (UniProt P09038); experiment: basic fibroblast growth factor binding to printed compounds – biochemical, small-molecule microarray, 635/667 nm fluorescence, primary screen (AID 1133); settings: FGF2, fluorescence 635/667, higher = more signal
[7] = JC-1 mitochondrial potential readout, lung cancer cells – cell-based, A549, JC-1 fluorescence, basal, 24 h, 100 nL, profiling panel (AID 1138); settings: higher = more signal;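 further: A549 lung adenocarcinoma cells under basal conditions with no added stimulus; test concentration not given here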
Lefty1 = Lefty1 protein binding to printed compounds – biochemical, small-molecule microarray, 635/667 nm fluorescence, primary screen (AID 1139); settings: fluorescence 635/667, higher = more signal
[8] = test system: wheat germ agglutinin (Triticum aestivum), Alexa647-labelled; experiment: Alexa647-WGA lectin binding to printed small molecules – biochemical, small-molecule microarray, 635/667 nm fluorescence, artefact control for SMM control-protein annotation, profiling panel (AID 1140); settings: WGA-A647 binding, 635 nm fluorescence, higher = more signal;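 further: score merges 667 nm feature emission with signal to noise over triplicate slides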
[9] = target: Luciferin 4-monooxygenase (Photinus pyralis) (UniProt P08659); experiment: inhibition of purified Photinus pyralis luciferase – biochemical, luminescence, purified enzyme, 2006 set, primary screen (AID 1141); settings: purified firefly luciferase, SteadyGlo luminescence, 30 min; higher = more signal, called active from +8 up or from −8 down;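 further: cell-free assay with purified firefly luciferase at 100 ng per well in PBS; test concentration not given here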
[10] = test system: Wnt5a (protein binding on small-molecule microarray); experiment: small molecules binding Wnt5a protein – biophysical, small-molecule microarray, 635/667 nm fluorescence, primary screen (AID 1142); settings: 635 nm fluorescence, higher = more signal;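 further: fluorescence read at 667 nm with signal to noise per printed feature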
[11] = ATP-based viability of Huh7 replicon cells – cell-based, CellTiter-Glo luminescence, basal, 48 h, cytotoxicity control for HCV replication inhibitor project, primary screen (AID 1143); settings: higher = more signal, called active from +8 up or from −8 down;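 further: Huh7 hepatoma cells carrying a hepatitis C replication reporter with no stimulus; test concentration not given here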
[12] = Pseudomonas biofilm growth suppression – PAO1 strain, BacTiter-Glo luminescence, LB-PBS, primary screen (AID 1144); settings: P. aeruginosa PAO1 biofilm, 12 h, higher = more signal
[13] = basal CRE-LacZ reporter activity in PC12 – cell-based, unstimulated, primary screen (AID 1145); settings: no forskolin, luminescence, 4.5 h, higher = more signal, called active from +8 up or from −8 down
[14] = forskolin-driven CRE-LacZ activity in PC12 – cell-based, CRE-LacZ reporter, forskolin-stimulated, primary screen (AID 1146); settings: luminescence, 4.5 h, higher = more signal, called active from +8 up or from −8 down;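 further: PC12 cells with 6xCRE LacZ reporter stimulated by forskolin 10 µM; beta-galactosidase reporter signal reflecting CREB driven transcription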
[15] = target: Streptavidin (Streptomyces avidinii) (UniProt P22629); experiment: compounds binding control protein streptavidin – biophysical, small-molecule microarray, 635/667 nm fluorescence, artefact control for SMM compound annotation, primary screen (AID 1147); settings: higher = more signal;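 further: signal reflects streptavidin binding to arrayed compounds as a control protein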
[16] = probe aInhba binding on compound microarray – biochemical, small-molecule microarray, 635/667 nm fluorescence, primary screen (AID 1148); settings: higher = more signal;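 further: score merges 667nm spot fluorescence with signal-to-noise for antibody binding to printed compounds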
Torsin-1A (Homo sapiens) [17] = target: Torsin-1A (Homo sapiens) (UniProt O14656); experiment: TOR1A wild-type binding on microarray – cell lysate, small-molecule microarray, lysate, 635/667 nm, primary screen (AID 1149); settings: COS7 hTOR1A-WT lysate, 635 nm fluorescence, higher = more signal
Torsin-1A (Homo sapiens) [18] = target: Torsin-1A (Homo sapiens) (UniProt O14656); experiment: torsin A mutant lysate binding on microarrays – cell lysate, small-molecule microarray, COS7 lysate, 635/667 nm fluorescence, primary screen (AID 1150); settings: COS7 hTOR1A mutant lysate, 635 nm fluorescence, higher = more signal;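 further: score pools 667 nm emission and signal to noise measuring lysate protein binding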
[19] = test system: Sonic hedgehog protein (Shh); experiment: Sonic hedgehog microarray binding compounds – biochemical, small-molecule microarray, 635/667 nm fluorescence, primary screen (AID 1151); settings: 635 nm fluorescence, higher = more signal;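 further: Shh protein binding to compounds spotted on small-molecule microarray slides; score combines spot fluorescence intensity with signal-to-noise across triplicate slides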

Sequence of Streptavidin (Streptomyces avidinii) (P22629 whole entry, looked up): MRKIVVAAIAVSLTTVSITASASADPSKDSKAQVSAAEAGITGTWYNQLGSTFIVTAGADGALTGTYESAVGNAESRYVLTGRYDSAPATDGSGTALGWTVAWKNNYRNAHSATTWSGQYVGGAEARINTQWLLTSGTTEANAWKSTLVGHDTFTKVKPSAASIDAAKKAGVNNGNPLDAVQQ
Sequence of Fibroblast growth factor 2 (Homo sapiens) (P09038 whole entry, looked up): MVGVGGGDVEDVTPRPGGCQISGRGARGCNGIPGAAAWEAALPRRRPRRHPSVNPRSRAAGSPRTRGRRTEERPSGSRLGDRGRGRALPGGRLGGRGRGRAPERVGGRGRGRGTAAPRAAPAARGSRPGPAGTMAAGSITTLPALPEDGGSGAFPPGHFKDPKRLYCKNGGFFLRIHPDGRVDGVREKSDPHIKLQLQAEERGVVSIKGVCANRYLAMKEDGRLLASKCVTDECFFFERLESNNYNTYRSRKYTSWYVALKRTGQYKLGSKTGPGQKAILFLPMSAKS
Sequence of Focal adhesion kinase 1 (Homo sapiens) (Q05397 whole entry, looked up): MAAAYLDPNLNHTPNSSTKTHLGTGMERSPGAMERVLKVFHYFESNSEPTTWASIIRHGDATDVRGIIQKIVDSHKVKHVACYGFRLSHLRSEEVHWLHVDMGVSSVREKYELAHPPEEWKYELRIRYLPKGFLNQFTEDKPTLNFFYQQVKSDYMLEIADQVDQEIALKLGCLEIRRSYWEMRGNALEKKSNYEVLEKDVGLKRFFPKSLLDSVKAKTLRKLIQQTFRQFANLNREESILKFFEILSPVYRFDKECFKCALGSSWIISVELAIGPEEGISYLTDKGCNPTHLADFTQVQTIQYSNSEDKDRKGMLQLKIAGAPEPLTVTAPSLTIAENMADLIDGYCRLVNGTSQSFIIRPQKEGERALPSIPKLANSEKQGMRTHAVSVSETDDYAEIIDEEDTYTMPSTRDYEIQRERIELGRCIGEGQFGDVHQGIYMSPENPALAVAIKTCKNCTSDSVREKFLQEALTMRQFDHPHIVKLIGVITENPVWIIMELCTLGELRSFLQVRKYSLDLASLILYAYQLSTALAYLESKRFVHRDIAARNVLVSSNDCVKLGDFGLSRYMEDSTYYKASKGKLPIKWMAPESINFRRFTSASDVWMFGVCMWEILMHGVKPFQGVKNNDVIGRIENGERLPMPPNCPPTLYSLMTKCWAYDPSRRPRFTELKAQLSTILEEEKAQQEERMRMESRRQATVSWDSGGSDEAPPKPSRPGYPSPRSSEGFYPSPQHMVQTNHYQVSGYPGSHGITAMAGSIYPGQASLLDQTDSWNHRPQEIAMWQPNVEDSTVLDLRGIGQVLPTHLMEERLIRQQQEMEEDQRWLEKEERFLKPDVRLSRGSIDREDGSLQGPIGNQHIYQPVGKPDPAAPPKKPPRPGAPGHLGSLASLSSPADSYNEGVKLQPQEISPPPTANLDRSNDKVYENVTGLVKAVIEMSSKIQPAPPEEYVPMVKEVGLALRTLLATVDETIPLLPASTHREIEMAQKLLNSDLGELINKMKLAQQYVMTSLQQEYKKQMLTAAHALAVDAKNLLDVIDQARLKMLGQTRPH
Sequence of Follistatin (Homo sapiens) (P19883 whole entry, looked up): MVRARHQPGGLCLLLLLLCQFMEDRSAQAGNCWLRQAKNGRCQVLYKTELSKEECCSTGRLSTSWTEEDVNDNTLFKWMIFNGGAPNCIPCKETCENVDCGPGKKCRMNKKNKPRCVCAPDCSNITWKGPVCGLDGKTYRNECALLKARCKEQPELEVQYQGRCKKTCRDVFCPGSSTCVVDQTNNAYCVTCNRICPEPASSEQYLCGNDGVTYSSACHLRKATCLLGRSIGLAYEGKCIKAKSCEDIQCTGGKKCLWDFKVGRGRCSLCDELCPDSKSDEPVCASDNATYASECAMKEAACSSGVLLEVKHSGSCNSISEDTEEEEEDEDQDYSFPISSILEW
Sequence of Luciferin 4-monooxygenase (Photinus pyralis) (P08659 whole entry, looked up): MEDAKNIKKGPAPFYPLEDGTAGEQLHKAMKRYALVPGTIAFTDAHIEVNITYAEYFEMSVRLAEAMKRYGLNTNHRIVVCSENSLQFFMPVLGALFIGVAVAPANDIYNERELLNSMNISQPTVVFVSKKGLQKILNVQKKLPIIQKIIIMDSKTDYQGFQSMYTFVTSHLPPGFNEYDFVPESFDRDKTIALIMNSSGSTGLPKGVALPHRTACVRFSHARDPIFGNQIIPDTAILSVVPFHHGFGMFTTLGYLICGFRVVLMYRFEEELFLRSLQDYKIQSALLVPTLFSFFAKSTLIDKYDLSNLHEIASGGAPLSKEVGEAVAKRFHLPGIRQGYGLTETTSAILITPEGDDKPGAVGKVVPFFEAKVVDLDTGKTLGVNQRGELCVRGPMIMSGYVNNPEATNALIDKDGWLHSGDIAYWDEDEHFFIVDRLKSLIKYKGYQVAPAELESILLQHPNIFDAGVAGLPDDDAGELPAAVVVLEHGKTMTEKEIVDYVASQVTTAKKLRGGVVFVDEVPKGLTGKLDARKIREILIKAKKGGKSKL
Sequence of Torsin-1A (Homo sapiens) (O14656 whole entry, looked up): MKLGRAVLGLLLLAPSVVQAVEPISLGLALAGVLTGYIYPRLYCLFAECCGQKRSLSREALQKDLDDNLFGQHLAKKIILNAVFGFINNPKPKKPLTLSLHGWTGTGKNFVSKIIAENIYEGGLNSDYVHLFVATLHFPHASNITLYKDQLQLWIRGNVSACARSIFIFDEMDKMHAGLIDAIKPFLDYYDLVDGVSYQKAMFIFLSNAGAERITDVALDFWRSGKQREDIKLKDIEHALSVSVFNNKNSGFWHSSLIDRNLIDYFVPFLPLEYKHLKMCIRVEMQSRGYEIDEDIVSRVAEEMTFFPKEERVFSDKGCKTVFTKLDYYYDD

| SMILES | composite z-score [1] | composite z-score [2] | composite z-score [3] | composite z-score [4] | composite z-score [5] | composite z-score [6] | z-score [7] | composite z-score (Lefty1) | composite z-score [8] | z-score [9] | composite z-score [10] | z-score [11] | z-score [12] | z-score [13] | z-score [14] | composite z-score [15] | composite z-score [16] | composite z-score (Torsin-1A (Homo sapiens) [17]) | composite z-score (Torsin-1A (Homo sapiens) [18]) | composite z-score [19] |
| --- | --- | --- | --- | --- | --- | --- | --- | --- | --- | --- | --- | --- | --- | --- | --- | --- | --- | --- | --- | --- |
| O=C1O[C@@H](c2ccccc2)[C@@H](c2ccccc2)N2[C@@H](c3ccc(O)cc3)[C@]3(C(=O)Nc4ccc(C#CC5(O)CCCCCC5)cc43)[C@@H](C(=O)NC[C@H](O)c3ccccc3)[C@H]12 | 0.326 | 0.899 | 0.551 | 0.151 | -0.538 | -0.322 | -1.31 | -0.218 | 0.297 | 0.27 (inactive) | 0.0895 | -1.42 (inactive) | -0.144 (inactive) | -0.606 (inactive) | -0.448 (inactive) | -0.508 | -0.0221 | 0.0581 | -0.135 | 0.217 |
| CCOC(=O)C1=CC[C@@H](c2ccccc2C(F)(F)F)N(S(=O)(=O)c2ccc(C)cc2)[C@H]1c1ccc(C#N)cc1 | 0.915 | 1.15 | -0.0446 | 0.647 | 0.507 | 0.437 | -1.92 | -0.0373 | 1.08 | 1.47 (inactive) | 0.125 | -1.96 (inactive) | -0.29 (inactive) | -0.676 (inactive) | 0.465 (inactive) | 1.11 | 0.367 | 0.502 | 0.512 | 0.494 |
| CC(C)C[C@@H]1NC(=O)[C@@H]2C[C@H](C(=O)NCCCCCN)[C@H](c3ccc(O)cc3)N2C1=O | 0.854 | 1.15 | 0.269 | 0.761 | 1.43 | 1.66 | -0.188 | 1.3 | 0.899 | -0.348 (inactive) | 0.329 | -0.079 (inactive) | -0.422 (inactive) | 0.411 (inactive) | 0.437 (inactive) | 1.01 | -0.171 | 0.457 | 0.465 | 2.04 |
| COCCOC(=O)N1C(=O)[C@@]2(c3cc(C#CC4=CCCCC4)ccc31)[C@H](c1ccc(OCCO)cc1)N1[C@H](c3ccccc3)[C@H](c3ccccc3)OC(=O)[C@H]1[C@@H]2C(=O)N1CCN(c2ncccn2)CC1 | 0.433 | 1.15 | 0.067 | 0.574 | 1.29 | 0.692 | -1.27 | 0.853 | 0.5 | -2.01 (inactive) | 0.323 | -1.24 (inactive) | 1.04 (inactive) | 0.212 (inactive) | -0.674 (inactive) | 0.0363 | 0.0649 | 0.767 | 0.501 | 0.772 |
| C[C@@H]1ON(c2ccc(C(=O)OC(C)(C)C)cc2)[C@H](c2ccc(O)cc2)[C@H]1C(=O)N1C(=O)OC[C@H]1Cc1ccccc1 | 0.249 | 1.03 | 0.437 | 0.584 | 0.472 | 0.382 | -1.49 | 1.29 | 0.828 | -0.416 (inactive) | 0.218 | -2.96 (inactive) | 0.133 (inactive) | 1.22 (inactive) | 0.419 (inactive) | 0.922 | -0.0552 | 0.438 | 0.616 | 0.596 |
| O=C(CS)NCCCCCNC(=O)[C@@H]1C[C@@H]2C(=O)N3CCC[C@H]3C(=O)N2[C@@H]1c1cccc(OCCO)c1 | 2.66 | 1.21 | 0.515 | -0.561 | 1.28 | 1.24 | 0.777 | -0.283 | -0.161 | -1.38 (inactive) | 0.336 | -0.0341 (inactive) | -0.448 (inactive) | 0.143 (inactive) | -0.16 (inactive) | 0.281 | -0.46 | 1.44 | 0.656 | 0.792 |
